From PubChem BioAssay
Active and inactive are the calls of the source.

Columns and labels:
[1] = small molecules captured by biotinylated probe aFSTL3 – biochemical, small-molecule microarray, fluorescence 635/667, stem cell growth factor project, primary screen (AID 1064); settings: higher = more signal;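 note: measures binding of the biotinylated anti-FSTL3 antibody to printed compounds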
[2] = binders from COS7 lysate, DM2A8 probe, primary screen, torsin A project, cell lysate, small-molecule microarray, fluorescence 635/667 (AID 1065); settings: higher = more signal, COS7 lysate expressing mutant human TOR1A
[3] = small molecules captured by biotinylated probe aFGF2 – biochemical, small-molecule microarray, fluorescence 635/667, stem cell growth factor project, primary screen (AID 1067); settings: higher = more signal;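 note: measures binding of biotinylated aFGF2 protein to printed compounds on slides; z-score merges feature fluorescence and signal-to-noise across triplicate slides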
[4] = small molecules captured by biotinylated probe aFGF10 – biochemical, small-molecule microarray, fluorescence 635/667, stem cell growth factor project, primary screen (AID 1071); settings: higher = more signal;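 note: score merges 667 nm spot intensity and signal to noise from triplicate slides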
[5] = target: Neurogenic locus notch homolog protein 2 (Homo sapiens) (UniProt Q04721); assay: small molecules binding Notch2 protein – biochemical, small-molecule microarray, 635 nm fluorescence, stem cell growth factors, primary screen (AID 1073); settings: higher = more signal
[6] = target: Pro-neuregulin-1, membrane-bound isoform (Homo sapiens) (UniProt Q02297); assay: small molecules binding neuregulin-1 protein – biochemical, small-molecule microarray, fluorescence 635/667, psychiatric disease protein project, primary screen (AID 1075); settings: NRG1 binding, 635 nm fluorescence, higher = more signal;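 note: score combines 667 nm spot fluorescence with signal to noise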
[7] = test system: Neuregulin-1 EGF-like domain; assay: small molecules binding NRG1 EGF domain – biochemical, small-molecule microarray, 635 nm fluorescence, primary screen (AID 1081); settings: higher = more signal;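 note: binding of the protein to compounds printed on small-molecule microarray slides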
[8] = FRG1 expression reporter modulators in myotubes – cell-based, C2C12 myotubes, firefly/Renilla luciferase, luminescence, FRG1 inhibition for FSHD, primary screen (AID 1084); settings: FRG1 promoter luciferase, higher = more signal, called active from +8 up or from −8 down
[9] = small molecules captured by biotinylated probe aFST – biochemical, small-molecule microarray, fluorescence 635/667, stem cell growth factor project, primary screen (AID 1086); settings: higher = more signal;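 note: score merges 667 nm fluorescence with signal-to-noise of each printed compound spot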
[10] = binders of probe aHhip on microarray, primary screen, stem cell growth factor project, biochemical, small-molecule microarray, fluorescence 635/667 (AID 1087); settings: higher = more signal;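 note: score merges spot fluorescence at 667nm with spot signal to noise ratio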
[11] = test system: PRMT1 (protein arginine N-methyltransferase 1); assay: small molecules binding arginine methyltransferase PRMT1 – biochemical, small-molecule microarray, 635 nm fluorescence, primary screen (AID 1088); settings: higher = more signal;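 note: binding of Prmt1 protein to compounds spotted on small-molecule microarray slides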
[12] = growth effects on S. cerevisiae YJM789 – YJM789 clinical isolate, OD600, 24 h, basal, primary screen (AID 1089); settings: higher = more signal, called active from +8 up or from −8 down;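 note: growth of clinical yeast isolate S. cerevisiae YJM 789 seeded 1000 cells per well; test concentration not given here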
[13] = S. pombe growth modifiers, basal conditions – strain 972, OD600, 24 h, no modulator, primary screen (AID 1090);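 note: basal condition with compound alone and no growth modifier present; test concentration not given here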; settings: S. pombe 972 growth, higher = more signal, called active from +8 up or from −8 down
[14] = budding yeast growth modifiers under rapamycin – strain BY4716, OD600, 96 h, primary screen (AID 1091); note: test concentration not given here; settings: S. cerevisiae BY4716 + rapamycin, higher = more signal, called active from +8 up or from −8 down
[15] = target: Torsin-1A-interacting protein 2 (Homo sapiens) (UniProt Q8NFQ8); assay: small molecules binding lysate-expressed LULL1 – cell lysate, human LULL1 lysate, 635/667 nm fluorescence, primary screen (AID 1092); settings: small-molecule microarray, hLULL1 lysate binding, 635 nm fluorescence; higher = more signal;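 note: probe is lysate of COS7 cells overexpressing human LULL1; score merges per-feature 667 nm fluorescence with signal-to-noise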
[16] = optical density change of DRC41 E. coli – strain DRC41, OD650, 24 h, E. coli filamentation project, primary screen (AID 1093);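 note: MC1000 strain lacking acrAB efflux and sulA so SOS filamentation is blocked; test concentration not given here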; settings: E. coli DRC41 growth, higher = more signal, called active from +8 up or from −8 down
[17] = probe aLefty2 binding to arrayed compounds – biochemical, biotinylated probe, 635/667 nm fluorescence, primary screen (AID 1094); settings: small-molecule microarray, higher = more signal;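 note: score merges spot fluorescence near 667 nm with spot signal-to-noise ratio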
[18] = test system: Noggin (protein binding on small-molecule microarray); assay: small molecules binding Noggin protein – biochemical, 635/667 nm fluorescence, primary screen (AID 1095); settings: 635 nm fluorescence, higher = more signal;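 note: score merges 667 nm feature fluorescence with signal to noise over triplicate slides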
[19] = target: Neurogenic locus notch homolog protein 3 (Homo sapiens) (UniProt Q9UM47); assay: small molecules binding NOTCH3 protein – biochemical, 635/667 nm fluorescence, primary screen (AID 1096); settings: small-molecule microarray, 635 nm fluorescence, higher = more signal
[20] = probe aEGFR binding to arrayed compounds – biochemical, biotinylated probe, 635/667 nm fluorescence, primary screen (AID 1097); settings: small-molecule microarray, higher = more signal;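 note: probe is a biotinylated anti-EGFR antibody binding compounds printed on slides; score combines fluorescence near 667 nm and signal to noise of each spot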

Pro-neuregulin-1, membrane-bound isoform (Homo sapiens), sequence (Q02297 whole entry, looked up, the tested form may be a part, canonical isoform): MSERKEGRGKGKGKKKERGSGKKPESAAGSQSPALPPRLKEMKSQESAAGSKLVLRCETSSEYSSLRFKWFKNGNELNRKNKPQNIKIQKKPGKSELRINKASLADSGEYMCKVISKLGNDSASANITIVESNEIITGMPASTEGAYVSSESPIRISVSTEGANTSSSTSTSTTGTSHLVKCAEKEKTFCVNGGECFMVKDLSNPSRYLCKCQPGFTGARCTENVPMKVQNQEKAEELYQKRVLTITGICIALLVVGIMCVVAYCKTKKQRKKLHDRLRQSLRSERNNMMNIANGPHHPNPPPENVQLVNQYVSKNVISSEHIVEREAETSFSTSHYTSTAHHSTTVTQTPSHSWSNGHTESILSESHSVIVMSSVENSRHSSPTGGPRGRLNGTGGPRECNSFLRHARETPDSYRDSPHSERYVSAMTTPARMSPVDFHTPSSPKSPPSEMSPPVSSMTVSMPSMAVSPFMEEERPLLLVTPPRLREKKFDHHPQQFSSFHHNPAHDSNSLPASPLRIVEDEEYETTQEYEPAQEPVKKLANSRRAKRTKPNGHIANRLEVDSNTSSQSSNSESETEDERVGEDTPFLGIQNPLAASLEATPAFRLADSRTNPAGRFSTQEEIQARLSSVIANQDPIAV
Neurogenic locus notch homolog protein 3 (Homo sapiens), sequence (Q9UM47 whole entry, looked up): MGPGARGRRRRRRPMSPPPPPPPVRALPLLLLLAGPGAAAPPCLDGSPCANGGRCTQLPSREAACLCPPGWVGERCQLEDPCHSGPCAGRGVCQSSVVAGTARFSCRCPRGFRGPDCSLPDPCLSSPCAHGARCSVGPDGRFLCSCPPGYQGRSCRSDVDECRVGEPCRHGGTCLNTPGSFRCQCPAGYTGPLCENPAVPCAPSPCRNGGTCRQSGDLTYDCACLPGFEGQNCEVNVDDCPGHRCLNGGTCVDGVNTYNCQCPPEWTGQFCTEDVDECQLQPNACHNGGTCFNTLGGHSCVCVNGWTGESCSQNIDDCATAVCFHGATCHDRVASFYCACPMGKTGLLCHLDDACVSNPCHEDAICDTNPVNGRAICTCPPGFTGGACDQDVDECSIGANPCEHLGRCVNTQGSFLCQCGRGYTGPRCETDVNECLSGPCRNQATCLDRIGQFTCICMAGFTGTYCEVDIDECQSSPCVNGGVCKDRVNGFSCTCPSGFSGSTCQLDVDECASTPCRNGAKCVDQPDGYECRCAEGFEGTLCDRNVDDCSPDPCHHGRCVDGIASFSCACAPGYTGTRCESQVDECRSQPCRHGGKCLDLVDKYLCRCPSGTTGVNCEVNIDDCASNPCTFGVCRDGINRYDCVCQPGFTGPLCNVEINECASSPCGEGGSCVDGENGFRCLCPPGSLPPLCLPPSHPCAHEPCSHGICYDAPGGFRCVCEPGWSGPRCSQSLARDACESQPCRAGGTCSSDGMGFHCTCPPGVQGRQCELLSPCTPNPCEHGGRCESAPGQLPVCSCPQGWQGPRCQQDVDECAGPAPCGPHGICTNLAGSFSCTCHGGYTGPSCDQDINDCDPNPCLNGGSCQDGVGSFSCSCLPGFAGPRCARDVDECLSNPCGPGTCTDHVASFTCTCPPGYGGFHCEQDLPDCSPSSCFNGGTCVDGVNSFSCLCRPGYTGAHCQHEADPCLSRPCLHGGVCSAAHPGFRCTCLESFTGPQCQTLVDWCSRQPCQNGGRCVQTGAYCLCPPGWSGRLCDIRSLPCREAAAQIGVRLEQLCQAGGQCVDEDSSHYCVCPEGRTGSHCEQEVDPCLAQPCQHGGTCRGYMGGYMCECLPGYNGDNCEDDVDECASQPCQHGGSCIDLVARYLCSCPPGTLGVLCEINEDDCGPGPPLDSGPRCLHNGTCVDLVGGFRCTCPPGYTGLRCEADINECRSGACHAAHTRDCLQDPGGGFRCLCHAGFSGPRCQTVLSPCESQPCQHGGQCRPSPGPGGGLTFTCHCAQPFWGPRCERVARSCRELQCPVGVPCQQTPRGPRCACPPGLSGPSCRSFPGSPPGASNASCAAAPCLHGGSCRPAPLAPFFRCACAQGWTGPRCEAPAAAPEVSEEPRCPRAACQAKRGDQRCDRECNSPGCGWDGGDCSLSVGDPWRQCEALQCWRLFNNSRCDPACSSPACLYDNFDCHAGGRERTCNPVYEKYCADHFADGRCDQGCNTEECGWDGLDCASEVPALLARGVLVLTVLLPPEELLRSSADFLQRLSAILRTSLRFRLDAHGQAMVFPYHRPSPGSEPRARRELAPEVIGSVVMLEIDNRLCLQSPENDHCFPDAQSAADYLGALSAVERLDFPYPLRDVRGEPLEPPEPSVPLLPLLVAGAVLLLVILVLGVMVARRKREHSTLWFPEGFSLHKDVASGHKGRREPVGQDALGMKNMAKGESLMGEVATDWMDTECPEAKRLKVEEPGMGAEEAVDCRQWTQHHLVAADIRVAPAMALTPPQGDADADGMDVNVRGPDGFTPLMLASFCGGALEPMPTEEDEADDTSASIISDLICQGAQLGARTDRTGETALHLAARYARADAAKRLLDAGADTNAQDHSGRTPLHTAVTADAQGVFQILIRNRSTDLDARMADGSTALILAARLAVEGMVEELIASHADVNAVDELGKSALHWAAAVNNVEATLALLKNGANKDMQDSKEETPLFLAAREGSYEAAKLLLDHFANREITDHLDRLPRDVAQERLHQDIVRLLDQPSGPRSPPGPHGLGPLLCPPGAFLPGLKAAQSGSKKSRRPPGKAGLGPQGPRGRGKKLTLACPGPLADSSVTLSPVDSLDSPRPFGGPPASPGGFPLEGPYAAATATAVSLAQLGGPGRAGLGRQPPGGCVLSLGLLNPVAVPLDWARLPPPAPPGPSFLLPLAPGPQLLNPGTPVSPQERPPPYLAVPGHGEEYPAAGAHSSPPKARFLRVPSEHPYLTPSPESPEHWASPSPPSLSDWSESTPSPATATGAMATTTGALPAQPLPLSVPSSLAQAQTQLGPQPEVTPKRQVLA
Torsin-1A-interacting protein 2 (Homo sapiens), sequence (Q8NFQ8 whole entry, looked up): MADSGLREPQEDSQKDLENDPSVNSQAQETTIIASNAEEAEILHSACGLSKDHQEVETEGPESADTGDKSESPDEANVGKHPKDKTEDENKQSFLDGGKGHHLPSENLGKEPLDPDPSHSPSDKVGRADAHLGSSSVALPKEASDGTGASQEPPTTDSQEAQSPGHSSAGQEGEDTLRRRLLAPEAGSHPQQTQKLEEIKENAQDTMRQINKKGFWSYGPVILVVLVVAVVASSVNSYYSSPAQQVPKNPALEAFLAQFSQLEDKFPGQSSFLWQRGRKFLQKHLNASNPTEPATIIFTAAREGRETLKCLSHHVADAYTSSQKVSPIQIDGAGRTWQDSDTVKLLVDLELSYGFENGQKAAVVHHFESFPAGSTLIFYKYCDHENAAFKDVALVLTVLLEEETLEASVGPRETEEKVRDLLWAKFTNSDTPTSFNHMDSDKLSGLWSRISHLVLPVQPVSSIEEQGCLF

| SMILES | composite z-score [1] | composite z-score [2] | composite z-score [3] | composite z-score [4] | composite z-score [5] | composite z-score [6] | composite z-score [7] | z-score [8] | composite z-score [9] | composite z-score [10] | composite z-score [11] | z-score [12] | z-score [13] | z-score [14] | composite z-score [15] | z-score [16] | composite z-score [17] | composite z-score [18] | composite z-score [19] | composite z-score [20] |
| --- | --- | --- | --- | --- | --- | --- | --- | --- | --- | --- | --- | --- | --- | --- | --- | --- | --- | --- | --- | --- |
| CC(=CC1CCCCC1)[C@@H](NC(=O)c1ccc(C(F)(F)F)cc1)c1ccc(-c2ccccc2)cc1 | 0.21 | -0.259 | 0.0083 | -0.0821 | 0.0836 | 1.02 | -0.54 | 0.235 (inactive) | 0.112 | 0.57 | -0.211 | 0.537 (inactive) | -0.91 (inactive) | -0.938 (inactive) | -0.192 | -1.33 (inactive) | 0.0943 | 0.0323 | -0.779 | 0.0353 |
| COCC(=C=CC[C@@H](O)c1ccc(CO)o1)CCO | -0.403 | -0.196 | -0.188 | 0.502 | -0.235 | 0.178 | -0.149 | -1.71 (inactive) | -0.0032 | 0.011 | 0.737 | -3.24 (inactive) | -2.34 (inactive) | -2.27 (inactive) | -0.816 | 1.6 (inactive) | -0.256 | 1.33 | 0.735 | -0.0943 |
| COc1ccc(CCN2C(=O)[C@@]3(Cc4ccccc42)c2ccccc2C(=O)N(Cc2ccccc2Cl)[C@H]3c2ccc(CO)cc2)cc1 | 0.451 | -0.73 | -0.0744 | -0.249 | -0.13 | -0.221 | 0.834 | -0.236 (inactive) | -0.285 | -0.0994 | 1.34 | -0.411 (inactive) | -1.51 (inactive) | -1.24 (inactive) | 0.494 | 0.169 (inactive) | -0.126 | -1.05 | -0.981 | -0.169 |
| CC(C)CNC(=O)[C@@]1(c2ccc([N+](=O)[O-])cc2)CC(=O)N(CC23CC4CC(CC(C4)C2)C3)[C@@H]1c1ccc(CO)cc1I | 0.483 | 0.699 | -0.0226 | 0.26 | 1.34 | 0.168 | 1.29 | -1.52 (inactive) | 0.283 | -0.0994 | 1.54 | 0.951 (inactive) | 0.864 (inactive) | 3.26 (inactive) | 3.06 | -0.569 (inactive) | -0.0144 | 1.3 | 1.09 | -0.0088 |
| COC(=O)[C@@]1(Cc2ccccc2)[C@H]2c3cc(C(=O)N4CCCC4)n(C)c3C[C@H]2CN1C(=O)c1ccccc1 | 0.483 | -0.207 | 0.107 | -0.0646 | 1.67 | 1.51 | 1.25 | 0.121 (inactive) | 0.882 | 1.72 | 0.0683 | 0.29 (inactive) | 0.68 (inactive) | 0.0928 (inactive) | 3.35 | 0.391 (inactive) | 0.0165 | 0.0182 | 0.732 | 0.287 |
| CCOC(=O)C[C@H]1[C@H](OC(=O)c2ccc(-c3ccccc3)cc2)[C@@H](NC(=O)Cc2ccc(OC)cc2)c2cc(OCCCO)ccc2N1C(=O)c1ccc2ccccc2n1 | -0.389 | -0.188 | 0.0176 | 0.178 | 0.76 | 0.33 | 0.0896 | 0.817 (inactive) | 0.484 | -0.0645 | 0.532 | -0.914 (inactive) | 0.56 (inactive) | 0.0126 (inactive) | 1.73 | -0.733 (inactive) | -0.0561 | 0.587 | 0.317 | 0.223 |
| C=C[C@@H](COC(C)=O)N(Cc1ccc([N+](=O)[O-])cc1)S(=O)(=O)c1ccc(Br)cc1 | 0.381 | -0.339 | 0.0258 | 0.642 | 1.1 | 0.668 | 1.12 | -1.5 (inactive) | 0.804 | -0.21 | 0.876 | -0.0928 (inactive) | -1.26 (inactive) | 3.93 (inactive) | 1.25 | 2.1 (inactive) | 0.157 | -0.0608 | 0.733 | 0.158 |
| O=C1c2ccccc2[C@@]2(Cc3ccccc3N(Cc3ccccc3)C2=O)[C@H](c2ccc(CO)cc2)N1C1CCCCC1 | -0.382 | -0.832 | -0.152 | -0.0341 | -0.203 | 0.662 | 1.37 | -0.0414 (inactive) | -0.244 | -0.201 | 1.21 | -0.676 (inactive) | 1.1 (inactive) | -0.619 (inactive) | 0.525 | -0.0011 (inactive) | -0.239 | 0.61 | 0.269 | -0.2 |
| CS(=O)(=O)CCOC(=O)C1=CC(c2ccc(CO)cc2)=CC(C2CC2)N(Cc2cc3c(cc2Br)OCO3)C=C1C(=O)OCCS(C)(=O)=O (stereo not given) | -0.232 | 0.28 | -0.0266 | 0.959 | 1.13 | 1.78 | 1.27 | -2.1 (inactive) | 0.566 | 0.245 | 1.47 | -0.938 (inactive) | -6.09 (inactive) | -0.247 (inactive) | 2.83 | 0.514 (inactive) | 0.17 | 0.782 | 0.929 | 0.0796 |
| CC(C)(C)OC(=O)CC[C@]1(C(=O)N2CCCCC2)N=C(c2ccc(OCCCO)cc2)O[C@H]1c1ccccc1N=[N+]=[N-] | 1.14 | 0.933 | -0.0328 | 0.877 | 1.32 | 1.42 | 1.3 | -0.275 (inactive) | 1.24 | 0.0818 | 1.54 | 0.589 (inactive) | 0.402 (inactive) | 0.73 (inactive) | 3.05 | 1.62 (inactive) | 0.292 | 1.21 | 1.01 | 0.872 |
